Laboratory results reported in PubChem BioAssay (NCI).
About 79,000 compounds went through this panel and 15% of them were active in at least one assay; those are over-represented in the sample as a whole. Active and inactive are the calls of the source. No stated cut-off is given here; in the data, active means growth inhibition above about 70%; inactive means the rest.

Assays:
[1] = NCI Yeast Anticancer Drug Screen. Data for the rad52 strain (AID 147);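 further: 0% = growth of vehicle-treated control cultures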; conditions: S. cerevisiae rad52 mutant growth inhibition, active compounds read high
Procedure, shortened: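 Inhibition of yeast growth, referenced to vehicle controls, was the measured output for a strain with defective DNA damage repair.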

[2] = NCI Yeast Anticancer Drug Screen. Data for the wt1 strain (AID 149);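 further: 0% = growth of vehicle-treated wt1 cultures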; conditions: S. cerevisiae wt1 strain (SPY 50644) growth inhibition, active compounds read high
Procedure, shortened: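 Compounds are added to wt1 yeast cultures. Growth is then measured. Inhibition is expressed relative to vehicle-treated controls.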

[3] = NCI Yeast Anticancer Drug Screen. Data for the rad50EPP+ strain (AID 151);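 further: 0% = growth of vehicle-treated control cultures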; conditions: S. cerevisiae rad50 mutant strain, active compounds read high
Procedure, shortened: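 Genetically defined yeast (rad50EPP+, DNA damage repair alteration) is grown with compound, and inhibition of growth is expressed relative to vehicle-treated controls.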

[4] = NCI Yeast Anticancer Drug Screen. Data for the mgt1 strain (AID 153); conditions: S. cerevisiae mgt1 mutant growth inhibition, active compounds read high
Procedure, shortened: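 In the mgt1 strain, test compounds were added and growth inhibition was determined relative to vehicle-treated controls.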

[5] = NCI Yeast Anticancer Drug Screen. Data for the rad50 strain (AID 155);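 further: 0% = growth of vehicle-only cultures of the same strain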; conditions: S. cerevisiae rad50 strain growth inhibition, active compounds read high
Procedure, shortened: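 Inhibition values express reduced yeast growth in compound-treated cultures relative to vehicle-treated controls.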

[6] = NCI Yeast Anticancer Drug Screen. Data for the mec2-1 strain (AID 157); conditions: S. cerevisiae mec2-1 strain, active compounds read high
Procedure, shortened: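 Each compound was tested on mec2-1 yeast, a strain altered in DNA damage repair or cell cycle control. Growth inhibition is reported relative to vehicle.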

[7] = NCI Yeast Anticancer Drug Screen. Data for the rad14 strain (AID 159);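 further: 0% = growth of vehicle-treated control cultures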; conditions: S. cerevisiae rad14 strain growth inhibition, active compounds read high
Procedure, shortened: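 A mutant yeast strain defective in DNA damage repair is treated with compound; inhibition of its growth is scored against untreated, vehicle-exposed cultures.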

[8] = NCI Yeast Anticancer Drug Screen. Data for the sgs1 mgt1 strain (AID 161);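 further: 0% = growth of cultures given vehicle only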; conditions: S. cerevisiae sgs1 mgt1 strain, active compounds read high
Procedure, shortened: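 Read-out: growth inhibition vs vehicle controls. Cells: mutant yeast strain deficient in DNA damage repair.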

[9] = NCI Yeast Anticancer Drug Screen. Data for the CLN2oe strain (AID 163);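 further: 0% = growth of vehicle-only control cultures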; conditions: S. cerevisiae CLN2oe strain, active compounds read high
Procedure, shortened: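 First, the altered yeast strain was treated with each compound; second, its growth was measured; finally, inhibition was derived by comparison with vehicle controls.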

[10] = NCI Yeast Anticancer Drug Screen. Data for the cln2 rad14 strain (AID 165);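 further: 0% = growth equal to vehicle treated cultures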; conditions: S. cerevisiae cln2 rad14 strain, active compounds read high
Procedure, shortened: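 Test compounds were added to cln2 rad14 yeast cultures; inhibition of growth was then determined by comparison with vehicle treatment.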

[11] = NCI Yeast Anticancer Drug Screen. Data for the bub3 strain (AID 167); conditions: S. cerevisiae bub3 mutant strain, active compounds read high
Procedure, shortened: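 Steps: expose the mutant yeast strain to compound; grow alongside vehicle-treated cultures; measure growth; express inhibition against the vehicle cultures.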

[12] = NCI Yeast Anticancer Drug Screen. Data for the wt2 strain (AID 169);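 further: 0% = growth of vehicle-treated yeast cultures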; conditions: S. cerevisiae wt2 strain growth inhibition, active compounds read high
Procedure, shortened: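 The panel's yeast strains carry defined changes in DNA repair or cell cycle genes. Each strain is grown with compound, and growth loss is scored relative to vehicle.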

[13] = NCI Yeast Anticancer Drug Screen. Data for the mlh1 strain (AID 171);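 further: 0% = growth of vehicle-treated control cultures of the same strain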; conditions: S. cerevisiae mlh1 strain growth inhibition, active compounds read high
Procedure, shortened: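 Inhibition values reflect reduced yeast growth in the presence of compound, referenced to vehicle controls, using a strain chosen for its alteration in DNA repair or cell cycle control.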

[14] = NCI Yeast Anticancer Drug Screen. Data for the mlh1 rad18 strain (AID 175); conditions: S. cerevisiae mlh1 rad18 strain growth inhibition, active compounds read high
Procedure, shortened: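 Inhibition values reflect reduced growth of mutant yeast versus vehicle-treated controls following compound exposure; the mutations affect DNA damage repair.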

[15] = NCI Yeast Anticancer Drug Screen. Data for the rad18 strain (AID 177); conditions: S. cerevisiae rad18 mutant growth inhibition, active compounds read high
Procedure, shortened: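 Steps: expose repair-mutant yeast to compound; measure growth; express as inhibition relative to vehicle control.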

[16] = NCI Yeast Anticancer Drug Screen. Data for the sgs1 strain (AID 173);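 further: 0% = growth of vehicle-only control cultures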; conditions: S. cerevisiae sgs1 mutant, active compounds read high
Procedure, shortened: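 Vehicle-treated cultures served as reference for growth inhibition of a yeast strain altered in DNA damage repair or cell cycle control after compound exposure.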

[17] = at 5.0 µM (retest, dose inferred, filed as 0.5)
[18] = at 50.0 µM (retest, dose inferred, filed as 5.0)

Measured: growth inhibition

O=[N+]([O-])/C=C/c1cc2ccc3ccccc3c2[nH]1
inactive: [1]; at 1.2 µM 27% | [1]; at 3.7 µM 66% | [2]; at 1.2 µM 9% | [2]; at 3.7 µM 19% | [2]; at 11.0 µM 41% | [4]; at 1.2 µM 15% | [4]; at 3.7 µM 55% | [5]; at 1.2 µM 39% | [5]; [17] 63% | [6]; at 1.2 µM 20% | [6]; at 3.7 µM 33% | [6]; [17] 55% | [6]; at 11.0 µM 63% | [7]; at 1.2 µM 11% | [7]; at 3.7 µM 27% | [7]; at 11.0 µM 62% | [9]; at 1.2 µM 0% | [9]; at 3.7 µM 12% | [9]; at 11.0 µM 31% | [9]; at 33.0 µM 63% | [10]; [17] -6% | [11]; at 1.2 µM 12% | [11]; at 3.7 µM 28% | [11]; [17] 50% | [11]; at 11.0 µM 58% | [12]; at 1.2 µM 26% | [12]; at 3.7 µM 57% | [13]; at 1.2 µM 25% | [13]; at 3.7 µM 50% | [15]; at 1.2 µM 61%
active: [1]; at 11.0 µM 83% | [1]; at 33.0 µM 88% | [1]; at 100.0 µM 88% | [2]; at 33.0 µM 79% | [2]; at 100.0 µM 93% | [3]; at 1.2 µM 91% | [3]; at 3.7 µM 94% | [3]; at 11.0 µM 94% | [3]; at 33.0 µM 93% | [3]; at 100.0 µM 87% | [4]; at 11.0 µM 81% | [4]; at 33.0 µM 95% | [4]; at 100.0 µM 93% | [5]; at 3.7 µM 70% | [5]; at 11.0 µM 78% | [5]; at 33.0 µM 83% | [5]; [18] 96% | [5]; at 50.0 µM 95.8% | [5]; at 100.0 µM 82% | [6]; at 33.0 µM 88% | [6]; [18] 98% | [6]; at 50.0 µM 98.8% | [6]; at 100.0 µM 93% | [7]; at 33.0 µM 88% | [7]; at 100.0 µM 91% | [8]; [17] 88% | [8]; [18] 97% | [8]; at 50.0 µM 98.7% | [9]; at 100.0 µM 87% | [10]; [18] 83% | [10]; at 50.0 µM 97.2% | [11]; at 33.0 µM 86% | [11]; [18] 96% | [11]; at 50.0 µM 98.8% | [11]; at 100.0 µM 91% | [12]; at 11.0 µM 87% | [12]; at 33.0 µM 95% | [12]; at 100.0 µM 93% | [13]; at 11.0 µM 83% | [13]; at 33.0 µM 93% | [13]; at 100.0 µM 93% | [14]; [17] 84% | [14]; [18] 94% | [14]; at 50.0 µM 98% | [15]; at 3.7 µM 86% | [15]; at 11.0 µM 90% | [15]; at 33.0 µM 92% | [15]; at 100.0 µM 87%

CCN(CC)CCCNc1ccc([N+](=O)[O-])c2nc3ccc(OC)cc3c(NCCCN(CC)CC)c12
inactive: [1]; at 1.2 µM 15% | [1]; at 3.7 µM 6% | [1]; at 11.0 µM 9% | [1]; at 33.0 µM 11% | [1]; at 100.0 µM 19% | [2]; at 1.2 µM -81% | [2]; at 3.7 µM 0% | [2]; at 11.0 µM -2% | [2]; at 33.0 µM -2% | [2]; at 100.0 µM 0% | [3]; at 1.2 µM 0% | [3]; at 3.7 µM 3% | [3]; at 11.0 µM 4% | [3]; at 33.0 µM 9% | [3]; at 100.0 µM 13% | [4]; at 1.2 µM 2% | [4]; at 3.7 µM 2% | [4]; at 11.0 µM 3% | [4]; at 33.0 µM 1% | [4]; at 100.0 µM 1% | [5]; at 1.2 µM -2% | [5]; at 3.7 µM -1% | [5]; [17] 23% | [5]; at 11.0 µM -1% | [5]; at 33.0 µM 4% | [5]; [18] 18% | [5]; at 50.0 µM 66.5% | [5]; at 100.0 µM 9% | [6]; at 1.2 µM -1% | [6]; at 3.7 µM 2% | [6]; [17] 6% | [6]; at 11.0 µM -2% | [6]; at 33.0 µM 1% | [6]; [18] 26% | [6]; at 50.0 µM 5.05% | [6]; at 100.0 µM 1% | [7]; at 1.2 µM -1% | [7]; at 3.7 µM 0% | [7]; at 11.0 µM -1% | [7]; at 33.0 µM 0% | [7]; at 100.0 µM 1% | [8]; [17] -8% | [8]; [18] 20% | [8]; at 50.0 µM 13% | [9]; at 1.2 µM -10% | [9]; at 3.7 µM -9% | [9]; at 11.0 µM -4% | [9]; at 33.0 µM -6% | [9]; at 100.0 µM -2% | [10]; [17] 43% | [10]; [18] 57% | [10]; at 50.0 µM 24.8% | [11]; at 1.2 µM -6% | [11]; at 3.7 µM -7% | [11]; [17] 14% | [11]; at 11.0 µM -7% | [11]; at 33.0 µM -6% | [11]; [18] 6% | [11]; at 50.0 µM 13.4% | [11]; at 100.0 µM -4% | [12]; at 1.2 µM -2% | [12]; at 3.7 µM 0% | [12]; at 11.0 µM 1% | [12]; at 33.0 µM -1% | [12]; at 100.0 µM 0% | [13]; at 1.2 µM 0% | [13]; at 3.7 µM -2% | [13]; at 11.0 µM 0% | [13]; at 33.0 µM -2% | [13]; at 100.0 µM -1% | [16]; at 1.2 µM 2% | [16]; at 3.7 µM 5% | [16]; at 11.0 µM 2% | [16]; at 33.0 µM 1% | [16]; at 100.0 µM 1% | [14]; [17] 13% | [14]; [18] 37% | [14]; at 50.0 µM 0.2% | [15]; at 1.2 µM 0% | [15]; at 3.7 µM 0% | [15]; at 11.0 µM 6% | [15]; at 33.0 µM 4% | [15]; at 100.0 µM 7%
